Assay outcomes from PubChem BioAssay.
FMDV antiviral = shows antiviral activity against foot and mouth disease virus | FMDV antiviral cell assay, firefly luciferase signal | Potency, µM (series often up to 57.5 µM), without a hit: at the top dose activity change, negative = inhibition, hits mostly inhibitors | 120,000 tested, 0.23% active | AID 1745856; note: nearly all actives have a fitted effect of over 60% in size
FMDV Renilla = antivirals against foot and mouth disease virus replicon; FMDV replicon cells, Renilla luciferase signal; Potency, µM (series often up to 57.5 µM), for inactives: top-dose activity change, negative = inhibition, hits mostly inhibitors; 120,000 tested, 0.32% active; AID 1745857; note: nearly all actives have a fitted effect of over 55% in size
Numbers without * were called inactive; ? = inconclusive; [ ] = dose if it differs, or a comment. Only some compounds are listed: those with a hit (about 0.45% of all), similar ones and a draw of the others. Calls come from the whole dose curve. % is set by controls: 0 for no effect and ±100 for the full control effect; potency is the fitted concentration of half-maximal effect.

SMILES	FMDV antiviral	FMDV Renilla
Nc1ccc(OCC2CC2)c(F)c1	120.6%	11.6%
CN(C)c1ccc(CNC(=O)Cn2c(=O)oc3cc(S(=O)(=O)N4CCCCCC4)ccc32)cc1	?	20µM*
Cc1cccc(-c2noc(-c3ccc(N4CCOCC4)c([N+](=O)[O-])c3)n2)c1	-23.3%	1.6%
CC(C)Oc1cccc(Cn2cnc3c2c(=O)n(C)c(=O)n3C)c1	3.55µM*	3.55µM*
COc1ccc(C(=O)N2CCN(Cc3nc(N)c4ccccc4n3)CC2)cc1	62.1%	-13.2%
Cc1cc(C)c(NC(=O)Cn2nnc(C(=O)NCc3cccs3)c2N)c(C)c1	35.5µM*	-3.3%
Cc1cc(N2CCOCC2)nc(Nc2ccc(NC(=O)c3ccccc3)cc2)n1	-21.0%	-17.9%
N#CCOc1ccc2ccccc2c1	12.6µM*	1.4%
O=C(O)c1cc(-c2ccc(Cl)c(Cl)c2)nc2ccccc12	82.4%	?
CCCn1c(NCc2ccc(C)cc2)nc2c1c(=O)n(C)c(=O)n2C	?	28.2µM*
COc1ccc(Cl)cc1NC(=O)CCc1ncc(-c2ccc(F)cc2F)o1	8.1%	-11.4%
O=C(Nc1cccc(C(F)(F)F)c1)C(=Cc1cccc(Oc2ccccc2)c1)C(=O)Nc1cccc(C(F)(F)F)c1	4.47µM*	3.98µM*
CCOc1ccc(C=O)c2ccccc12	10µM*	4.47µM*
CCn1c(C)c(/C=C/c2cc[n+](C)cc2)c2ccccc21	?	14.1µM*
O=C(Nc1ccccc1Oc1ccccc1)c1cccc(CN2CCCC2=O)c1	17.2%	17.2%
C=CCNC(=S)N/N=C1/C=C(C)CC(C)(C)C1	6.3%	6.0%
CC(C)CCC(C)NC(=O)c1ccc(CN2CCCC2=O)cc1 (stereo not given)	96.7%	4.5%
CCN(Cc1ccc(Cl)s1)C(=O)c1[nH]c2c(c1C)C(=O)CC(C)(C)C2	-4.0%	147.0%
O=C(CCc1c[nH]c2ccccc12)N1CCCC1c1ccc(F)cc1 (stereo not given)	-16.2%	10.9%
Cc1cccc(NC(=O)CSc2nc3ccc(NC(=O)COc4ccccc4C)cc3s2)c1	?	5.01µM*
CCC(Oc1ccc(F)cc1)C(=O)Nc1cc(-c2ccc(C)cc2)no1 (stereo not given)	-2.0%	-3.9%
CN(Cc1ccc2ccccc2c1)C(=O)CN(C)c1ncnc2nc[nH]c12	31.6µM*	?
Cc1nc(-c2ccc(CNC(=O)c3nccnc3N)s2)cs1	?	8.91µM*
CCCN(CCC)S(=O)(=O)NCc1ccnc(N2CCN(c3ccc(F)cc3)CC2)c1	-29.2%	-13.1%
COc1ccc(-c2nc(C)c(-c3ccccc3)s2)cc1	267.4%	24.8%
SMILES	FMDV antiviral	FMDV Renilla
COc1ccc2c(c1)c(C(C)=O)c(C)n2Cc1ccccc1	20µM*	?
Cn1c(=O)c2c(nc(NCc3ccco3)n2Cc2ccccc2)n(C)c1=O	15.8µM*	?
COc1ccccc1OCCn1cc(C(=O)C(F)(F)F)c2cc(Br)ccc21	-3.2%	-9.5%
c1ccc(Nc2nc(NCc3ccco3)c3ccccc3n2)cc1	-7.0%	?
CCN(CC)C(C)CN1c2ccccc2Sc2ccccc21 (stereo not given)	16.5%[11.5 µM]	-1.1%
COc1ccc(-c2noc(N3CCN(c4ccc(Cl)cc4)CC3)n2)cc1OC	-12.9%	-5.4%
CCOc1ccc(C(=O)c2ccc(Cl)cc2)cc1	41.6%	19.5%
CCOc1ccccc1NC(=O)NCc1ccc2c(c1)CCN2C(=O)c1ccccc1	8.91µM*	7.08µM*
CC(C)CCNc1nc2c(c(=O)n(C)c(=O)n2C)n1Cc1ccc(Cl)cc1	-0.9%	-8.6%
O=C(CSc1ccc2ccccc2n1)Nc1ccc2c(c1)CCC2	59.2%	-1.2%
CCc1ccc2oc(C(=O)NCCc3ccc(OC)c(OC)c3)cc(=O)c2c1	35.5µM*	?
NS(=O)(=O)c1ccc(NC(=O)c2ccc3c(c2)CCN3S(=O)(=O)c2ccccc2)cc1	-9.2%	64.9%
C=CCNc1nc2c(c(=O)n(C)c(=O)n2C)n1CC(O)COc1ccc(OC)cc1 (stereo not given)	?	22.4µM*
COc1ccc(Cc2nc(C)c(-c3ccccc3)s2)cc1OC	?	10µM*
N#Cc1ccc(Oc2ccccc2Oc2ccc(C#N)c(C#N)c2)cc1C#N	23.5%	14.7%
O=C(CCCCn1c(=O)[nH]c2ccsc2c1=O)N1CCN(c2cccc(C(F)(F)F)c2)CC1	?	8.7%
Cc1nccc(CNC(=O)c2ccc3ncsc3c2)n1	1.7%	1.6%
Cc1nc2cc(NC(C)c3nc(C(C)C)no3)ccc2o1 (stereo not given)	41.8%	0.9%
C=CCNc1nc2c(c(=O)n(C)c(=O)n2C)n1CCC(C)C	28.2µM*	15.8µM*
CC(C)c1ccc(-c2noc(CSc3nnc(C4COc5ccccc5O4)o3)n2)cc1 (stereo not given)	119.8%	16.9%
COc1ccc(CNC(=O)C(C)OC(=O)c2ccc3c(c2)NC(=O)CS3)cc1OC (stereo not given)	25.1µM*	?
COc1ccccc1CNC(=O)CN1C(=O)CCCc2ccccc21	-3.9%	-3.3%
CCNC(=O)C(C)NC(=O)c1cc2ccc(OC)cc2nc1C (stereo not given)	22.8%	0.0%
CC(C)(C)c1ccc(N=Cc2cccs2)cc1	4.1%	3.6%
CC(C)Cn1nc(C(=O)N2CC(C(=O)N3CCCCC3)Oc3ccccc32)c2ccccc2c1=O (stereo not given)	-13.1%	21.1%
SMILES	FMDV antiviral	FMDV Renilla
Cc1nc(CN2CCN(S(=O)(=O)c3ccccc3Cl)CC2)cs1	-11.0%	-4.8%
Cn1c(=O)c2c(ncn2CCCOc2ccccc2)n(C)c1=O	9.9%	-5.5%
Cc1cccc(N2CCN(c3ncnc4c3nc3n4CCCCC3)CC2C)c1 (stereo not given)	2.82µM*	2.51µM*
N#C/C(=C/c1ccc2ncccc2c1)c1nc2ccccc2[nH]1	46.1%	0.6%
Cc1nc(C)c(-c2ccc(SCC(=O)Nc3ccc(C)c(F)c3)nn2)s1	2.6%	1.8%
COC(=O)c1c(COC(=O)c2ccc(N3CCCS3(=O)=O)cc2)nc2ccccc2c1C	12.8%	0.3%
O=C(O)CC1C(=O)NCCN1Cc1ccc(F)cc1 (stereo not given)	-12.9%	-9.6%
N#Cc1nc(-c2ccco2)oc1N1CCN(C(=O)c2ccccc2Cl)CC1	-8.0%	0.3%
C[C@@H]1O[C@@H](O[C@H]2C[C@@H](O)[C@]3(CO)[C@H]4[C@H](O)C[C@]5(C)[C@@H](C6=CC(=O)OC6)CC[C@]5(O)[C@@H]4CC[C@]3(O)C2)[C@H](O)[C@H](O)[C@H]1O	-69.2%[11.5 µM]	-76.1%
CCCCCCNc1nc2c(c(=O)n(C)c(=O)n2C)n1CCC	?	20µM*
Cc1cccc(C)c1NC(=O)c1ccc2ncsc2c1	22.4µM*	4.6%
COc1ccc(Br)cc1/C=C(\C#N)C(N)=C(C#N)C#N	37.4%	-1.2%
COc1ccc(NC(=O)c2nc(S(=O)(=O)Cc3ccc(C)cc3)ncc2Cl)cc1	0.0%	13.9%
O=C(Nc1ccc(Cl)c(C(F)(F)F)c1)c1ccc(Cl)cc1Cl	22.2%	?
O=C1CC(c2ccccc2O)Cc2nc(N3CCN(c4cccc(C(F)(F)F)c4)CC3)ncc21 (stereo not given)	8.91µM*	3.98µM*
CCc1ccc(S(=O)(=O)Nc2ccc3nc(N4CCN(CCC#N)CC4)cc(C(=O)O)c3c2)cc1	-2.2%	-6.3%
O=C(NCC1CCCO1)c1ccc(Cn2c(SCc3ccc(F)cc3)nc3cccnc32)cc1 (stereo not given)	114.5%	-17.6%
COc1ccccc1NC(=O)c1ccc(-c2nc(COc3ccc(C)cc3)c(C)o2)cc1	?	25.1µM*
CCCNC(=O)NC(=O)CN(CC(C)C)C1CC1	-0.8%	5.0%
CCOc1ccc(-c2cccc(NS(=O)(=O)c3cc(OC)ccc3OC)c2)nn1	12.4%	151.1%
